Results published in article PMC12136788.
Positions count from the first letter of the chain named. Over roughly 24,000 sequences, “enrichment r” has its median near 0.99; the highest 2% begin near 3.7. Only a selection was taken, and the highest values are over-represented in it overall.

B1: 33187691_33187811_5116_3pUTR_ENSG00000170275_ENST00000320954|human|control|control (ssRNA)
RNA: GGGAGUUCUACAGUCCGACGAUCGCCUGCAGAACCAAACAGCAACCACUGAGCUCCAUGCUGAUGGGUCAAAGGACAAGCAAGGCAUCUUAGAGCAGGCCUGGAAGCUCCCACAAAGCUUACAAAUGUGUUUGUUUUUUCGAACAACAGAGGAUUGAGCAUCA
B2: chr6:38652254:38652255:-_ENSG00000124767_ENST00000373365|hu_hu|hu_hu_hu_mus_False|18_18 (ssRNA)
RNA: GGGAGUUCUACAGUCCGACGAUCCGAGAACUUCAUAGCAGGGAAGUCAAGCUUCUGCAGGAGGGUCAGUCCAAGAACCCUCGUAUAAAAAUCCAGGGACUUCUUAGGAUCCUUAAUUCGUAGCAUGGUUUGCUGCAGUAGAAACAACAGAGGAUUGAGCAUCA
B3: chr2:43450610:43450611:-_ENSG00000152518_ENST00000282388|hu_hu|motif|central (ssRNA)
RNA: GGGAGUUCUACAGUCCGACGAUCAGUUAAAUAGUUUUCAUAUUGAGUUGUGGUGCAGUGGUGCGAAUCAACUCAAAACAGCGGAAAAUUCAGCAGUUAUUCUCCAACAAUUACAAAGUAAGCUCUGCGCAAGGCUUCCAGAGGCAACAGAGGAUUGAGCAUCA
B4: chr17:36096658:36096659:-_ENSMUSG00000038762_ENSMUST00000043757|mus_mus|FALSE|FALSE (ssRNA)
RNA: GGGAGUUCUACAGUCCGACGAUCCUGCUUCUCGUACUGCUUUAGCAGCUCUUUCUGCUUCUGCUGGUACAUCUUCUUGAAGGUCAUGUAAUUGCCCCUGUAGUAAUGGAGCCGCUGGGUGUCCAGGUGGAUGAUAUCAGUGCACAACAGAGGAUUGAGCAUCA
B5: chrX:71549400:71549401:+_ENSMUSG00000019087_ENSMUST00000019231|mus_hu|mus_mus_mus_hu_False|28_98 (ssRNA)
RNA: GGGAGUUCUACAGUCCGACGAUCGCAGUAGGAAGAGCAAACCUUUCCAGUCCAGUGCGCUGCAGGGUGGGAAAGCAACAACACGGACACCGUCCCACCCUCAACCCUCUCAGGUGUACAGGGUCACACAAUCUGGGUCAAAGACAACAGAGGAUUGAGCAUCA
B6: chr17:65337090:65337091:-_ENSG00000197170_ENST00000584008|hu_hu|FALSE|FALSE (ssRNA)
RNA: GGGAGUUCUACAGUCCGACGAUCACCAGUCAUUUAAUAAAUUAUUUGGAUCCUUGGGUCUCUGGAAGUUGAUAAUUCCUGCUAAUCUGUCUACUUUAGCAAAGAUGGUCUUGUUAACUACUAGAUUUGAGAGAAAGGCUUCGGCAACAGAGGAUUGAGCAUCA
B7: chr13:100193180:100193181:-_ENSMUSG00000052727_ENSMUST00000064762|mus_mus|motif|central (ssRNA)
RNA: GGGAGUUCUACAGUCCGACGAUCAUAAUAUAAAGGCUAAAUAAAUUUAAGUUGGAAAACUGGAAGAUAACUCCAUCUUCGGUGAAAGAAAAGUCAACCAGAGGUCUGGAUUUGGCAAGAAGGCUAGAAAUUGUUUCUCUUCACCAACAGAGGAUUGAGCAUCA
B8: chr13:100193180:100193181:-_ENSMUSG00000052727_ENSMUST00000064762|mus_mus|FALSE|FALSE (ssRNA)
RNA: B7 RNA with G80U, G81A
B9: chr1:182797045:182797046:+_ENSMUSG00000038806_ENSMUST00000038091|mus_hu|FALSE|FALSE (ssRNA)
RNA: GGGAGUUCUACAGUCCGACGAUCAGACUCAAGCUAAAUAGAAGAAAGAAAAUAACAGAAAUUAAUUAUAUAAACAAUUGAGAAAAAUAAAACCAAAGGUUGGUUCUUUAAAAGUUAUAUCGUCGGCCAGGCACGGUGGCUCACCAACAGAGGAUUGAGCAUCA
B10: chr4:11091628:11091629:+_ENSMUSG00000028211_ENSMUST00000029865|mus_mus|motif|central (ssRNA)
RNA: GGGAGUUCUACAGUCCGACGAUCUUCUUUCUCACUGAAUUCUGGUUCUUGGCUGGAAGAAGUAGUGACUUCGCCGGCAAACAUUUUAUUCAGUCUCUGAAACAUUGUUAAGGCAAGAUUGAGAUUUUGGCUAGAUAUCUUUAUCAACAGAGGAUUGAGCAUCA

Molecular target: T1, UNK ZnF1-3 (human, UniProt Q9C0B0 31-174)
T1 sequence: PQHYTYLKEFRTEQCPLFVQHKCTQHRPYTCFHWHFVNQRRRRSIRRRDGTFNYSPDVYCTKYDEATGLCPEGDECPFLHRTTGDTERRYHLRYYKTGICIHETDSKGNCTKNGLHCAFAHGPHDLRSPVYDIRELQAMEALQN
Assay: nsRBNS (natural sequence RNA bind-n-seq); RBNS binding buffer (assumed for nsRBNS): 25 mM Tris pH 7.5, 150 mM KCl, 3 mM MgCl2, 0.01% Triton X-100, 500 ug/ml BSA, 20 U/ml SUPERase-In, 4 C; UNK is unkempt and MSI1 is Musashi-1; names of the RNAs are library labels; protein concentration not given here; high values mean tight binding

**Q.** How did the binding signal turn out when B1 was run?
**A.** 1.65 enrichment R

**Q.** For B2, which binding signal is on record?
**A.** 0.56 enrichment R

**Q.** Which binding signal does the source give for B3 here?
**A.** 1.75 enrichment R

**Q.** How did the binding signal turn out when B4 was run?
**A.** 0.639 enrichment R

**Q.** Which binding signal does the source give for B5 here?
**A.** 0.931 enrichment R

**Q.** How did the binding signal turn out when B6 was run?
**A.** 1.44 enrichment R

**Q.** How did the binding signal turn out when B7 was run?
**A.** 6.8 enrichment R

**Q.** B8 was tested. Which binding signal did it give?
**A.** 3.86 enrichment R

**Q.** B9 was tested. Which binding signal did it give?
**A.** 14.2 enrichment R

**Q.** How did the binding signal turn out when B10 was run?
**A.** 0.789 enrichment R
